According to the supplement of paper PMC6411743:
± gives the standard deviation of the averaged measurements. The full data set covers some 5,400 targets. This sample favours those with the largest changes.

Compound: Nc1nc2c(ncn2[C@@H]2O[C@H](COP(=O)(O)OP(=O)(O)OP(=O)(O)O)[C@@H](O)[C@H]2O)c(=O)[nH]1 [guanosine triphosphate]
Assay: NP40-soluble protein abundance relative to vehicle (solubility fold change) (ratio); higher = more soluble protein in presence of GTP
Method in brief: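 Each value is a fold change relative to the detergent-processed vehicle, calculated per replicate from vsn-normalised intensities. Jurkat crude lysate received eight concentrations (0.1 to 10 mM) for 10 min at room temperature and 3 min at 37 °C, then was solubilised in 0.8% NP40 with benzonase (60 min, 4 °C). The ultracentrifuged supernatant was TMT-labelled and run by LC-MS/MS in three independent experiments.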

Sequence of UniProt O60830 (O60830 whole entry, one chain of several): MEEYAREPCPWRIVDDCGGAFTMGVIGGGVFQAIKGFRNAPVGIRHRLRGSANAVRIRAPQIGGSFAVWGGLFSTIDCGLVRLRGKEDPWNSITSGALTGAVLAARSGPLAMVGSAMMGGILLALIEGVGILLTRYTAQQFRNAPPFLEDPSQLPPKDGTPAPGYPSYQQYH
Sequence of UniProt P18065 (P18065 whole entry): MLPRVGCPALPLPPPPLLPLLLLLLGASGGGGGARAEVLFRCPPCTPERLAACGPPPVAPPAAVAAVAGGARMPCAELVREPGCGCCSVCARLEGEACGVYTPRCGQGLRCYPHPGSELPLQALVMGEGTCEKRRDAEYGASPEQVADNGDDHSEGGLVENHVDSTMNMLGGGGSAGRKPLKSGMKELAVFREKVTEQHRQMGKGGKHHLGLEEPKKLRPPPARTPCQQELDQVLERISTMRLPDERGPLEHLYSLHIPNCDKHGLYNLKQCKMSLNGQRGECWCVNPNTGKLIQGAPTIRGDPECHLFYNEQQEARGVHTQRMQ
Sequence of UniProt P51532 (P51532 whole entry, one chain of several): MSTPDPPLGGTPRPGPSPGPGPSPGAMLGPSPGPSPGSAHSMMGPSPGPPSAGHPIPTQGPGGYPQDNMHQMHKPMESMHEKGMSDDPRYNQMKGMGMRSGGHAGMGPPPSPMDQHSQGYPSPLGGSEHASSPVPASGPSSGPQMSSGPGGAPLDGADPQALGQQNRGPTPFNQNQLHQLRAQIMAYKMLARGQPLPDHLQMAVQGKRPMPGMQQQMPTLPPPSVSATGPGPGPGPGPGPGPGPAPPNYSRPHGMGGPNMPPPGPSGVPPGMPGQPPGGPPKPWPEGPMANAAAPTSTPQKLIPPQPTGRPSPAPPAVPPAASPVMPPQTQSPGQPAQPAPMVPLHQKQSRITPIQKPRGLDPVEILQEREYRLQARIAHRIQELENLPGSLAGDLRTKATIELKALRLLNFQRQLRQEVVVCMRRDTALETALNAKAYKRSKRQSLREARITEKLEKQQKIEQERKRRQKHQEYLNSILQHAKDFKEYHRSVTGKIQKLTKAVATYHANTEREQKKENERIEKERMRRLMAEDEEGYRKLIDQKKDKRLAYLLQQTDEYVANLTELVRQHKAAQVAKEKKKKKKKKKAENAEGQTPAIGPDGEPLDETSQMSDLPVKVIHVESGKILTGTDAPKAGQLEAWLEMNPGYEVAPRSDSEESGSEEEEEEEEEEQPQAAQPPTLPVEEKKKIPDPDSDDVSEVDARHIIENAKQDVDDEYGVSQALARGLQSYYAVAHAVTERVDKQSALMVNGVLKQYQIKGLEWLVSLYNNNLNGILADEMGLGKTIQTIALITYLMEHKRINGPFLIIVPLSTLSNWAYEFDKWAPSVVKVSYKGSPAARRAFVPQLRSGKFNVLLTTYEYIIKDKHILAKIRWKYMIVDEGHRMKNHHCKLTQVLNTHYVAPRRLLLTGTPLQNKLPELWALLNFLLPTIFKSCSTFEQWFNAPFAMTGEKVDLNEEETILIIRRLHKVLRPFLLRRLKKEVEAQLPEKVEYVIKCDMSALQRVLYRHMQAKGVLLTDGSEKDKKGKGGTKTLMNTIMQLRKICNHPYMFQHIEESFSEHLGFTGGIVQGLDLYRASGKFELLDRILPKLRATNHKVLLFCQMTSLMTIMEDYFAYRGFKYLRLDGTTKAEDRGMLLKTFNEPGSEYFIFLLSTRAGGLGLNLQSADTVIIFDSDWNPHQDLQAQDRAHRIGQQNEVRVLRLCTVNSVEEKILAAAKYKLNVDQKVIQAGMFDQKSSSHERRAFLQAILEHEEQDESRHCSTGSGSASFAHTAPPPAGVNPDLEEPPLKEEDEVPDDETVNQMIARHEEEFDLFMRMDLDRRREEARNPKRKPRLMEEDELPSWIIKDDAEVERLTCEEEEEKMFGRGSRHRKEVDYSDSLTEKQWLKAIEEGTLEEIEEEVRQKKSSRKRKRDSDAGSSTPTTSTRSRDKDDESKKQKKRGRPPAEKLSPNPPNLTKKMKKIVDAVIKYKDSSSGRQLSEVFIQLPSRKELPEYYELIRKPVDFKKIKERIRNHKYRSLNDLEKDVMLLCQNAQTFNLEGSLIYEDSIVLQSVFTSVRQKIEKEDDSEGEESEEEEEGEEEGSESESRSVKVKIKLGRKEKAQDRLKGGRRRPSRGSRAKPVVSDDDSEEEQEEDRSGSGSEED
Sequence of UniProt O43324 (O43324 whole entry): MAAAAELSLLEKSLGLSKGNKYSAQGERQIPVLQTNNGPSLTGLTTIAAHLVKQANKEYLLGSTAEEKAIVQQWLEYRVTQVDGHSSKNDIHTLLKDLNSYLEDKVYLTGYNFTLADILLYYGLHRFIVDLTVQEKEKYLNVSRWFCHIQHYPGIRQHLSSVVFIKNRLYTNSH
Sequence of UniProt O60669 (O60669 whole entry): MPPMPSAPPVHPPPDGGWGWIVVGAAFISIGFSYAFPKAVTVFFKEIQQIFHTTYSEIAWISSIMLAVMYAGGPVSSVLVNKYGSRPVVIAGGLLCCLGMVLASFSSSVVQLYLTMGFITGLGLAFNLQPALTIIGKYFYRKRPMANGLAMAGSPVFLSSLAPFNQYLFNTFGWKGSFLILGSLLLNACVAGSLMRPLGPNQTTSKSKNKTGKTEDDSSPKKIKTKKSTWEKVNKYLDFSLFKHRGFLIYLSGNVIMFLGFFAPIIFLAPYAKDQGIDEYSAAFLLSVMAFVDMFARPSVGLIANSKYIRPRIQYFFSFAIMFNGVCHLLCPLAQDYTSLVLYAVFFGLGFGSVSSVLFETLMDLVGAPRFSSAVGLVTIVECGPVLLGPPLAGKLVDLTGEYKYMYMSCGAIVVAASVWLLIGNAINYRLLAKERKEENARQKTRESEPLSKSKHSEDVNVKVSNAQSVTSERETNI
Sequence of UniProt Q9C037 (Q9C037 whole entry, one chain of several): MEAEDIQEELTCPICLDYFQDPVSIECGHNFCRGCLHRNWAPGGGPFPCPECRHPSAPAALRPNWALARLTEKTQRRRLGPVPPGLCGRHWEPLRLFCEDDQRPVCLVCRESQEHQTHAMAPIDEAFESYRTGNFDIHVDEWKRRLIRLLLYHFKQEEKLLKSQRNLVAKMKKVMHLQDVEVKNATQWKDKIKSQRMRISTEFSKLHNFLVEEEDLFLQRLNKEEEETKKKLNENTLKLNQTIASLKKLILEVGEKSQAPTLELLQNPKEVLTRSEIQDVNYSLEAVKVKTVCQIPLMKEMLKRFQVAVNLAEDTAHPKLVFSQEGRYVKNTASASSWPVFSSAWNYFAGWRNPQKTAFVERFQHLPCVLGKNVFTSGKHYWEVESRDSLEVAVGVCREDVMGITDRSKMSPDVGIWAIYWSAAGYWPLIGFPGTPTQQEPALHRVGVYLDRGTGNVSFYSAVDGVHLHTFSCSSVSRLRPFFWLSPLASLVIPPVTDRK
Sequence of UniProt O95232 (O95232 whole entry, one chain of several): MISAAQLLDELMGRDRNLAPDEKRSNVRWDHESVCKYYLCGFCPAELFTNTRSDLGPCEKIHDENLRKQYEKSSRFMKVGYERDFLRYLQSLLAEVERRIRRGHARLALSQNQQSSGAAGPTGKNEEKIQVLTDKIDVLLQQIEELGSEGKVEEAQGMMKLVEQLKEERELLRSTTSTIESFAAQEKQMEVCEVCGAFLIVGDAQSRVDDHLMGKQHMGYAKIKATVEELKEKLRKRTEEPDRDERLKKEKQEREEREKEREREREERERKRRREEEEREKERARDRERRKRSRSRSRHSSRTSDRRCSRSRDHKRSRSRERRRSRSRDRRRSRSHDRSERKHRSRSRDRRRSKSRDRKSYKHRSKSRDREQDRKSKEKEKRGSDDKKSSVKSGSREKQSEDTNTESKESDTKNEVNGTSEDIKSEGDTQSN
Sequence of UniProt O14925 (O14925 whole entry): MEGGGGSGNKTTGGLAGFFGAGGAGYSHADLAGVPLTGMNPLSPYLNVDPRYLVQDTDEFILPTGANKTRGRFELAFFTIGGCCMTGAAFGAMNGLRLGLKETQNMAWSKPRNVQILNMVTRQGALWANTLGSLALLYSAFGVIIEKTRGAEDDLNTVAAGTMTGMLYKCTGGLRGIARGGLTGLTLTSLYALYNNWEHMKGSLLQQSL
Sequence of UniProt P14550 (P14550 whole entry): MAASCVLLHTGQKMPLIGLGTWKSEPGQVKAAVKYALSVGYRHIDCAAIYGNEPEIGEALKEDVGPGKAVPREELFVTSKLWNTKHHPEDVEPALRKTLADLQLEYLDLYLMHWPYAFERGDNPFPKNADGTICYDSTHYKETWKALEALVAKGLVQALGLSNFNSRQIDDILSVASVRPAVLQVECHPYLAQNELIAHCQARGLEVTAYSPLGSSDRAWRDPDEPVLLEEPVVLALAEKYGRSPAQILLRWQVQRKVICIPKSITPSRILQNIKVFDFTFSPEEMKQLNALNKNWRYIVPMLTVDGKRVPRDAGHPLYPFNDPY
Sequence of UniProt P09564 (P09564 whole entry): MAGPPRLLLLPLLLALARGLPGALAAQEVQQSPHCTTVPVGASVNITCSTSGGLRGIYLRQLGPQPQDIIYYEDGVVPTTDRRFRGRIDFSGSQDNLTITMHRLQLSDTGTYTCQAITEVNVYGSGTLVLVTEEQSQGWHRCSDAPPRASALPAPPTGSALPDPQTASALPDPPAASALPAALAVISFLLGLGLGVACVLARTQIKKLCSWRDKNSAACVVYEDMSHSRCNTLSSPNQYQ
Sequence of UniProt Q9HAH7 (Q9HAH7 whole entry, one chain of several): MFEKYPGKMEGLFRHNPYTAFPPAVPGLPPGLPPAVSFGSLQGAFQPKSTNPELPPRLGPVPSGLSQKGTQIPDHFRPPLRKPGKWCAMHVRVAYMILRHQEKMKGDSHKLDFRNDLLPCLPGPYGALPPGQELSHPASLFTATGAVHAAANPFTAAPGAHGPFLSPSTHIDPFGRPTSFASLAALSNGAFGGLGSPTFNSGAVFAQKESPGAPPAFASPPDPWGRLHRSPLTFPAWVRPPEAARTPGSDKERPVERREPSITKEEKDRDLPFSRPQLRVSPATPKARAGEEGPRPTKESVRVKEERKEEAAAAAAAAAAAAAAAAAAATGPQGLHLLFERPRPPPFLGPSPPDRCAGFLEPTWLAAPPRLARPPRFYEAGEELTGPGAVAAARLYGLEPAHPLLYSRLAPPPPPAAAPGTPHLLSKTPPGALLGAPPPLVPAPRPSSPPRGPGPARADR

Target	NP40-soluble protein abundance (concentration: 0.1mM)	NP40-soluble protein abundance (concentration: 0.5mM)	NP40-soluble protein abundance (concentration: 1mM)	NP40-soluble protein abundance (concentration: 2mM)	NP40-soluble protein abundance (concentration: 4mM)	NP40-soluble protein abundance (concentration: 6mM)	NP40-soluble protein abundance (concentration: 8mM)	NP40-soluble protein abundance (concentration: 10mM)
AKR1A1 (UniProt P14550)	0.93 ± 0.035	0.912 ± 0.034	0.888 ± 0.04	0.876 ± 0.037	0.873 ± 0.047	0.849 ± 0.04	0.831 ± 0.088	0.825 ± 0.08
UniProt O43399|O43399-5|O43399-7	0.814 ± 0.11	0.76 ± 0.039	1 ± 0.15	0.946 ± 0.028	0.91 ± 0.03	0.916 ± 0.033	0.875 ± 0.16	1.08 ± 0.15
UniProt P28907	0.92 ± 0.058	0.876 ± 0.075	0.927 ± 0.063	0.902 ± 0.091	0.891 ± 0.088	0.925 ± 0.088	0.895 ± 0.1	0.894 ± 0.058
PPT1 (UniProt P50897)	0.888 ± 0.06	0.859 ± 0.12	0.968 ± 0.083	0.872 ± 0.12	0.873 ± 0.068	0.887 ± 0.11	0.876 ± 0.059	0.861 ± 0.099
H7C0Q6|Q9C037|Q9C037-2|Q9C037-3 (UniProt Q9C037)	1.08 ± 0.076	1.037 ± 0.0073	1.03 ± 0.068	0.998 ± 0.052	0.968 ± 0.069	0.981 ± 0.063	0.979 ± 0.07	0.918 ± 0.074
CBR3 (UniProt O75828)	1.15 ± 0.032	1.21 ± 0.11	1.11 ± 0.029	1.06 ± 0.082	1.04 ± 0.082	0.936 ± 0.091	1.08 ± 0.22	1.09 ± 0.11
P0C0S5|Q71UI9 (UniProt Q71UI9+P0C0S5)	0.898 ± 0.042	0.919 ± 0.033	1.11 ± 0.065	1.11 ± 0.06	1.12 ± 0.06	1.25 ± 0.094	1.25 ± 0.079	1.57 ± 0.18
UniProt P23025|F2Z2T2	1.07 ± 0.044	1.08 ± 0.049	1.21 ± 0.054	1.02 ± 0.1	1.05 ± 0.074	1.08 ± 0.14	1.12 ± 0.028	1.08 ± 0.097
UniProt P04150|P04150-10|P04150-2|P04150-3|P04150-5|P04150-6|P04150-7|P04150-8|P04150-9|P04150-11|P04150-12|P04150-13	0.899 ± 0.13	0.946 ± 0.032	1.14 ± 0.072	1.07 ± 0.029	1.01 ± 0.043	0.999 ± 0.055	1.02 ± 0.046	1.05 ± 0.069
IGFBP2 (UniProt P18065)	0.9 ± 0.042	0.884 ± 0.053	0.983 ± 0.035	0.997 ± 0.043	0.995 ± 0.028	0.934 ± 0.062	1.02 ± 0.054	1.05 ± 0.087
TIMM23 (UniProt O14925)	0.979 ± 0.016	0.902 ± 0.037	0.856 ± 0.016	0.892 ± 0.02	0.904 ± 0.043	0.877 ± 0.026	0.838 ± 0.046	0.898 ± 0.042
UniProt P09564	1.03 ± 0.2	0.908 ± 0.048	1.09 ± 0.19	0.942 ± 0.15	1.02 ± 0.13	0.977 ± 0.15	1 ± 0.17	0.932 ± 0.14
HMGN2 (UniProt P05204)	0.992 ± 0.2	1 ± 0.14	1.31 ± 0.23	1.46 ± 0.35	1.5 ± 0.11	1.89 ± 0.35	1.7 ± 0.41	2.68 ± 0.3
J3KNZ9 (UniProt Q9HAH7)	1.01 ± 0.12	0.933 ± 0.095	0.978 ± 0.056	0.984 ± 0.061	0.971 ± 0.051	1.01 ± 0.05	1.02 ± 0.015	1.01 ± 0.061
UniProt O94964-2|O94964|O94964-4|X6R3R3	1.05 ± 0.11	0.998 ± 0.13	1.139 ± 0.011	1.07 ± 0.025	1.09 ± 0.047	1.03 ± 0.037	1.12 ± 0.072	0.994 ± 0.041
UniProt O60830|O60830-2|V9GYS0	1.82 ± 0.63	1 ± 0.039	0.957 ± 0.15	1.01 ± 0.13	1 ± 0.11	0.969 ± 0.13	0.942 ± 0.051	0.955 ± 0.045
TOMM40 (UniProt O96008)	1.01 ± 0.045	1.04 ± 0.031	0.953 ± 0.041	0.967 ± 0.018	0.946 ± 0.043	0.936 ± 0.037	0.939 ± 0.077	0.905 ± 0.061
UniProt P17096|P17096-2	1.06 ± 0.062	1.06 ± 0.12	1.21 ± 0.081	1.33 ± 0.12	1.37 ± 0.14	1.69 ± 0.3	1.55 ± 0.21	2.02 ± 0.076
UniProt P51532|P51532-2|P51532-3|P51532-4|P51532-5|Q9HBD4	1.016 ± 0.0073	1.07 ± 0.045	1.1 ± 0.083	1.15 ± 0.13	1.19 ± 0.15	1.2 ± 0.17	1.24 ± 0.23	1.21 ± 0.21
UniProt P35606|P35606-2	1.04 ± 0.075	1.07 ± 0.11	0.994 ± 0.089	1.04 ± 0.12	1.04 ± 0.12	1.03 ± 0.12	1.01 ± 0.097	0.984 ± 0.087
UniProt O95793|O95793-2	0.997 ± 0.045	1.02 ± 0.044	1.1 ± 0.079	1.18 ± 0.076	1.33 ± 0.11	1.42 ± 0.13	1.54 ± 0.2	1.82 ± 0.31
SLC16A7 (UniProt O60669)	1.09 ± 0.034	0.98 ± 0.24	1.143 ± 0.0046	1.06 ± 0.15	1.1 ± 0.079	0.966 ± 0.15	1.12 ± 0.089	1.05 ± 0.16
URB1 (UniProt O60287)	1.07 ± 0.019	1.16 ± 0.061	1.21 ± 0.076	1.41 ± 0.097	1.79 ± 0.072	1.95 ± 0.13	2.18 ± 0.082	2.34 ± 0.033
K7EIY1|Q9Y421 (UniProt Q9Y421)	1.045 ± 0.0048	0.987 ± 0.15	1.07 ± 0.11	1.14 ± 0.14	1.25 ± 0.12	1.21 ± 0.2	1.24 ± 0.11	1.37 ± 0.088
EEF1E1 (UniProt O43324)	1.05 ± 0.28	0.987 ± 0.27	1.24 ± 0.41	1.43 ± 0.46	1.41 ± 0.44	1.39 ± 0.45	1.22 ± 0.39	1.31 ± 0.55
J3KPP4|O95232|H0YA81 (UniProt O95232)	1.13 ± 0.027	1.45 ± 0.062	1.54 ± 0.1	1.54 ± 0.095	1.56 ± 0.12	1.63 ± 0.13	1.72 ± 0.19	1.74 ± 0.18
RBM34 (UniProt P42696)	1.08 ± 0.0039	1.05 ± 0.034	1.14 ± 0.028	1.23 ± 0.065	1.41 ± 0.066	1.57 ± 0.12	1.68 ± 0.12	1.83 ± 0.066
UniProt P20339|P20339-2	0.999 ± 0.016	1.08 ± 0.04	0.875 ± 0.057	0.937 ± 0.059	0.865 ± 0.034	0.85 ± 0.024	0.82 ± 0.13	0.828 ± 0.14
